# Results reported in PubChem BioAssay (NCI).
# About 79,000 compounds went through this panel and 15% of them were active in at least one assay; those are over-represented in the sample as a whole. Values without a mark were called inactive. The source made the active and inactive calls. No stated cut-off is given here; in the data, active means growth inhibition above about 70%; inactive means the rest.
# Legend:
# [1] = NCI Yeast Anticancer Drug Screen. Data for the wt1 strain (AID 149);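 further: 0% = growth of vehicle-treated wt1 cultures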; settings: S. cerevisiae wt1 strain (SPY 50644) growth inhibition, active compounds read high
# How it was run: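 Compounds are added to wt1 yeast cultures. Growth is then measured. Inhibition is expressed relative to vehicle-treated controls.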
# [2] = NCI Yeast Anticancer Drug Screen. Data for the rad50EPP+ strain (AID 151);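 further: 0% = growth of vehicle-treated control cultures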; settings: S. cerevisiae rad50 mutant strain, active compounds read high
# How it was run: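 rad50EPP+ yeast treated with test compounds. Readout: growth vs vehicle control.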
# [3] = NCI Yeast Anticancer Drug Screen. Data for the mgt1 strain (AID 153); settings: S. cerevisiae mgt1 mutant growth inhibition, active compounds read high
# How it was run: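 Growth inhibition relative to vehicle controls was scored for the mgt1 yeast strain after compound exposure.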
# [4] = NCI Yeast Anticancer Drug Screen. Data for the rad50 strain (AID 155);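 further: 0% = growth of vehicle-only cultures of the same strain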; settings: S. cerevisiae rad50 strain growth inhibition, active compounds read high
# How it was run: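 Inhibition values express reduced yeast growth in compound-treated cultures relative to vehicle-treated controls.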
# [5] = NCI Yeast Anticancer Drug Screen. Data for the mec2-1 strain (AID 157); settings: S. cerevisiae mec2-1 strain, active compounds read high
# How it was run: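 Growth inhibition is read against vehicle-treated controls after compound exposure of the mec2-1 yeast strain, which is defective in DNA damage repair or cell cycle control.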
# [6] = NCI Yeast Anticancer Drug Screen. Data for the rad14 strain (AID 159);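 further: 0% = growth of vehicle-treated control cultures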; settings: S. cerevisiae rad14 strain growth inhibition, active compounds read high
# How it was run: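 A mutant yeast strain defective in DNA damage repair is treated with compound; inhibition of its growth is scored against untreated, vehicle-exposed cultures.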
# [7] = NCI Yeast Anticancer Drug Screen. Data for the sgs1 mgt1 strain (AID 161);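 further: 0% = growth of cultures given vehicle only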; settings: S. cerevisiae sgs1 mgt1 strain, active compounds read high
# How it was run: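 Percent growth inhibition was derived by comparing compound-exposed mutant yeast with vehicle-exposed cultures. The strain carries alterations in DNA damage repair.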
# [8] = NCI Yeast Anticancer Drug Screen. Data for the CLN2oe strain (AID 163);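 further: 0% = growth of vehicle-only control cultures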; settings: S. cerevisiae CLN2oe strain, active compounds read high
# How it was run: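 Compound-treated yeast; growth vs vehicle ctrl = % inhibition. Genetically altered strain (cell-cycle control).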
# [9] = NCI Yeast Anticancer Drug Screen. Data for the cln2 rad14 strain (AID 165);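 further: 0% = growth equal to vehicle treated cultures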; settings: S. cerevisiae cln2 rad14 strain, active compounds read high
# How it was run: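 Growth inhibition, relative to vehicle-treated controls, is the read-out. The test organism is a yeast strain with defined genetic alterations, cln2 rad14.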
# [10] = NCI Yeast Anticancer Drug Screen. Data for the bub3 strain (AID 167); settings: S. cerevisiae bub3 mutant strain, active compounds read high
# How it was run: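 Steps: expose the mutant yeast strain to compound; grow alongside vehicle-treated cultures; measure growth; express inhibition against the vehicle cultures.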
# [11] = NCI Yeast Anticancer Drug Screen. Data for the wt2 strain (AID 169);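 further: 0% = growth of vehicle-treated yeast cultures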; settings: S. cerevisiae wt2 strain growth inhibition, active compounds read high
# How it was run: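 Compound exposure of yeast; growth compared with vehicle controls; inhibition reported.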
# [12] = NCI Yeast Anticancer Drug Screen. Data for the sgs1 strain (AID 173);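 further: 0% = growth of vehicle-only control cultures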; settings: S. cerevisiae sgs1 mutant, active compounds read high
# How it was run: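 Compounds applied to genetically altered yeast; growth compared with vehicle-treated cultures to give % inhibition.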
# [13] = NCI Yeast Anticancer Drug Screen. Data for the mlh1 rad18 strain (AID 175); settings: S. cerevisiae mlh1 rad18 strain growth inhibition, active compounds read high
# How it was run: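 Cells of a genetically altered yeast strain, deficient in DNA damage repair, were treated with compound. Their growth was then compared with that of vehicle-treated cultures to give inhibition.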
# [14] = NCI Yeast Anticancer Drug Screen. Data for the rad18 strain (AID 177); settings: S. cerevisiae rad18 mutant growth inhibition, active compounds read high
# How it was run: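 Compounds are applied to a repair-deficient yeast strain, and growth is compared with that of vehicle-treated cultures to give percent inhibition.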
# [15] = at 5.0 µM (retest, dose inferred, filed as 0.5)
# [16] = at 50.0 µM (retest, dose inferred, filed as 5.0)
compound,measurement,setting,value
C=CCNC1=C2C[C@@H](C)C[C@H](OC)[C@H](O)[C@@H](C)/C=C(\C)[C@H](OC(N)=O)[C@@H](OC)/C=C\C=C(/C)C(=O)NC(=CC1=O)C2=O,growth inhibition,[1]; at 1.2 µM,-26%
same,growth inhibition,[1]; at 3.7 µM,-53%
same,growth inhibition,[1]; at 11.0 µM,41%
same,growth inhibition,[1]; at 33.0 µM,95% (active)
same,growth inhibition,[1]; at 100.0 µM,96% (active)
same,growth inhibition,[2]; at 1.2 µM,-33%
same,growth inhibition,[2]; at 3.7 µM,-43%
same,growth inhibition,[2]; at 11.0 µM,-46%
same,growth inhibition,[2]; at 33.0 µM,-30%
same,growth inhibition,[2]; at 100.0 µM,-1%
same,growth inhibition,[3]; at 1.2 µM,-72%
same,growth inhibition,[3]; at 3.7 µM,-44%
same,growth inhibition,[3]; at 11.0 µM,57%
same,growth inhibition,[3]; at 33.0 µM,95% (active)
same,growth inhibition,[3]; at 100.0 µM,95% (active)
same,growth inhibition,[4]; at 1.2 µM,-33%
same,growth inhibition,[4]; at 3.7 µM,-12%
same,growth inhibition,[4]; [15],-32%
same,growth inhibition,[4]; at 11.0 µM,64%
same,growth inhibition,[4]; at 33.0 µM,95% (active)
same,growth inhibition,[4]; [16],96% (active)
same,growth inhibition,[4]; at 50.0 µM,90.8% (active)
same,growth inhibition,[4]; at 100.0 µM,95% (active)
same,growth inhibition,[5]; at 1.2 µM,-73%
same,growth inhibition,[5]; at 3.7 µM,-59%
same,growth inhibition,[5]; [15],5%
same,growth inhibition,[5]; at 11.0 µM,77% (active)
same,growth inhibition,[5]; at 33.0 µM,96% (active)
same,growth inhibition,[5]; [16],98% (active)
same,growth inhibition,[5]; at 50.0 µM,92.5% (active)
same,growth inhibition,[5]; at 100.0 µM,95% (active)
same,growth inhibition,[6]; at 1.2 µM,-73%
same,growth inhibition,[6]; at 3.7 µM,-42%
same,growth inhibition,[6]; at 11.0 µM,55%
same,growth inhibition,[6]; at 33.0 µM,95% (active)
same,growth inhibition,[6]; at 100.0 µM,94% (active)
same,growth inhibition,[7]; [15],-7%
same,growth inhibition,[7]; [16],96% (active)
same,growth inhibition,[7]; at 50.0 µM,92% (active)
same,growth inhibition,[8]; at 1.2 µM,-60%
same,growth inhibition,[8]; at 3.7 µM,-43%
same,growth inhibition,[8]; at 11.0 µM,80% (active)
same,growth inhibition,[8]; at 33.0 µM,96% (active)
same,growth inhibition,[8]; at 100.0 µM,27%
same,growth inhibition,[9]; [15],-4%
same,growth inhibition,[9]; [16],97% (active)
same,growth inhibition,[9]; at 50.0 µM,90.3% (active)
same,growth inhibition,[10]; at 1.2 µM,-49%
same,growth inhibition,[10]; at 3.7 µM,-12%
same,growth inhibition,[10]; [15],35%
same,growth inhibition,[10]; at 11.0 µM,74% (active)
same,growth inhibition,[10]; at 33.0 µM,95% (active)
same,growth inhibition,[10]; [16],98% (active)
same,growth inhibition,[10]; at 50.0 µM,90.4% (active)
same,growth inhibition,[10]; at 100.0 µM,94% (active)
same,growth inhibition,[11]; at 1.2 µM,-51%
same,growth inhibition,[11]; at 3.7 µM,-65%
same,growth inhibition,[11]; at 11.0 µM,33%
same,growth inhibition,[11]; at 33.0 µM,93% (active)
same,growth inhibition,[11]; at 100.0 µM,96% (active)
same,growth inhibition,[12]; at 1.2 µM,-34%
same,growth inhibition,[12]; at 3.7 µM,-10%
same,growth inhibition,[12]; at 11.0 µM,56%
same,growth inhibition,[12]; at 33.0 µM,94% (active)
same,growth inhibition,[12]; at 100.0 µM,96% (active)
same,growth inhibition,[13]; [15],-7%
same,growth inhibition,[13]; [16],97% (active)
same,growth inhibition,[13]; at 50.0 µM,89.1% (active)
same,growth inhibition,[14]; at 1.2 µM,-22%
same,growth inhibition,[14]; at 3.7 µM,-23%
same,growth inhibition,[14]; at 11.0 µM,68%
same,growth inhibition,[14]; at 33.0 µM,95% (active)
same,growth inhibition,[14]; at 100.0 µM,95% (active)
